The labels stand for the following.
B1: PhoQ; a variant is named by its letters at X, in order, P23837 (parent)
chain: MKKLLRLFFPLSLRVRFLLATAAVVLVLSLAYGMVALIGYSVSFDKTTFRLLRGESNLFYTLAKWENNKLHVELPENIDKQSPTMTLIYDENGQLLWAQRDVPWLMKMIQPDWLKSNGFHEIEADVNDTSLLLSGDHSIQQQLQEVREDDDDAEMTHSVAVNVYPATSRMPKLTIVVVDTIPVELKSSYMVWSWFIYVLSANLLLVIPLLWVAAWWSLRPIEALAKEVRELEEHNRELLNPATTRELTSLVRNLNRLLKSERERYDKYRTTLTDLTHSLKTPLXXLQXXLRSLRSEKMSVSDAEPVMLEQISRISQQIGYYLHRASMRGGTLLSRELHPVAPLLDNLTSALNKVYQRKGVNISLDISPEISFVGEQNDFVEVMGNVLDNACKYCLEFVEISARQTDEHLYIVVEDDGPGIPLSKREVIFDRGQRVDTLRPGQGVGLAVAREITEQYEGKIVAGESMLGGARMEVIFGRQHSAPKDE

In all, about 140,000 sequences were measured (“enrichment ratio after two sorts for PhoP signalling”: median about 0, highest 2% from about 11 on). Many of the other results were omitted from the sample, so the highest values are more common in it than they were.

Variants of B1 are the subject of the assay. Description: enrichment ratio after two sorts for PhoP signalling (ratio (wild type AVST 3.29)); higher = more functional. The conditions noted are these: with PhoP (E. coli).
Regarding PAWP, the enrichment ratio is at most 0.25.
The same measure for TTFE: at most 0.25; for AYLY: at most 0.25; for DNLY: at most 0.25.
For AKLY the value was 19.7; for AILY, 1.94.
On to TKLY, for which the enrichment ratio is 16.4.
For HKLY the value was at most 0.25; for ANLY, 12; for KKLY, at most 0.25.
For GNLY the value was 3.04; for LENP, at most 0.25; for YGNS, at most 0.25.
For ELCS the value was at most 0.25; for SDHR, at most 0.25.
As to RTCY, the enrichment ratio is at most 0.25.
The same measure for FQWN: at most 0.25.
Turning to MMYS, the enrichment ratio was at most 0.25.
For the variant QEYS, the enrichment ratio is 37.
As to STYS, the enrichment ratio amounted to 0.267.
The same measure for MCYS: 12.8; for MEYS: 25.6; for MLYS: at most 0.25.
As to QRYS, the enrichment ratio was at most 0.25.
For KCYS the value was at most 0.25; for MKYS, at most 0.25.
For LVRD the value was at most 0.25; for RKTS, at most 0.25.
The same measure for MAFY: 5.02.
Take VGMG: the enrichment ratio was at most 0.25.
The same measure for GGMI: 12.3.
Turning to GGMD, the enrichment ratio is at most 0.25.
The same measure for LGMI: 12.6.
For LGMS the value was at most 0.25; for VGMI, 20.4.
With TGMI, the enrichment ratio turned out to be 13.2.
NIMI: the enrichment ratio was at most 0.25.
The same measure for NGMI: 0.49; for RGMI: at most 0.25; for VGMW: at most 0.25.
As to LGMA, the enrichment ratio was at most 0.25.
For DSTD the value was at most 0.25; for HLRM, at most 0.25.
As for IPWT, the enrichment ratio was at most 0.25.
Consider WPQK, for which the enrichment ratio is at most 0.25.
For TMAW, the enrichment ratio was at most 0.25.
As to WDLT, the enrichment ratio was at most 0.25.
For GWGM, the enrichment ratio is at most 0.25.
HMWI: the enrichment ratio is at most 0.25.
On to PRFL, for which the enrichment ratio is at most 0.25.
Take DFQL: the enrichment ratio is at most 0.25.
For AGMS the value was 3.53.
As to AGMG, the enrichment ratio was at most 0.25.
The same measure for AGMI: 16.4.
For NSFT, the enrichment ratio is at most 0.25.
The same measure for YKQH: at most 0.25; for HDPL: at most 0.25; for MNSK: at most 0.25.
The same measure for MNSV: 16.9.
For MNIV, the enrichment ratio was at most 0.25.
For TNSV the value was 19.4.
As to LNSV, the enrichment ratio was at most 0.25.
The same measure for ANSV: 7.03.
For QING, the enrichment ratio is at most 0.25.
As for PDEL, the enrichment ratio is at most 0.25.
Regarding TSHN, the enrichment ratio turned out to be 0.659.
The same measure for ENQD: at most 0.25.
With MKTQ, the enrichment ratio was at most 0.25.
For NNTQ the value was at most 0.25; for TKTQ, 12.6.
For LCTQ the value was at most 0.25.
In the case of TGTQ, the enrichment ratio was 17.7.
For NGTQ the value was at most 0.25; for TSTQ, 16.
Consider TMTQ, for which the enrichment ratio turned out to be 14.3.
For HKTQ the value was at most 0.25; for MMTQ, at most 0.25; for KSTQ, at most 0.25.
As for TMLA, the enrichment ratio is 2.72.
The same measure for LGMC: at most 0.25.
For NWTN the value was at most 0.25; for VCIS, 0.315; for QCCN, at most 0.25.
The same measure for PNLQ: 1.01; for SPYC: at most 0.25; for YNMF: at most 0.25.
Regarding LKVT, the enrichment ratio was at most 0.25.
Regarding SFHI, the enrichment ratio was at most 0.25.
The same measure for VLMY: at most 0.25; for EGRC: at most 0.25; for EQYD: at most 0.25.
In the case of SLTQ, the enrichment ratio came to 6.15.
For SGTQ the value was 17.4; for TITQ, 12.5.
As for NMTQ, the enrichment ratio is at most 0.25.
For TILA the value was 4.43; for SGTW, at most 0.25; for KYTQ, at most 0.25.
For SQTQ the value was 11.3; for STTQ, 6.67.
Consider VCDC, for which the enrichment ratio is at most 0.25.
Consider KHCF, for which the enrichment ratio was at most 0.25.
In the case of TKQF, the enrichment ratio was at most 0.25.
Consider VNQI, for which the enrichment ratio was at most 0.25.
For MEYF the value was at most 0.25; for NAYE, at most 0.25; for MEYE, at most 0.25.
Take FDYF: the enrichment ratio was at most 0.25.
Consider MAYI, for which the enrichment ratio is 21.1.
For the variant MAYE, the enrichment ratio was found to be 33.3.
For FDYV the value was at most 0.25.
For MAYK the value was at most 0.25; for MAYF, 16.5.
For MAAY, the enrichment ratio was at most 0.25.
Regarding MAYV, the enrichment ratio is 15.4.
For NAYV the value was at most 0.25; for MGDQ, at most 0.25.
For VFQR the value was at most 0.25; for GVSL, 5.42.
GQSH: the enrichment ratio was at most 0.25.
For YRWT, the enrichment ratio is at most 0.25.
For FKMN the value was at most 0.25; for IMAN, at most 0.25.
For MAHE the value was at most 0.25; for MAHF, 9.56.
The same measure for KAYN: at most 0.25.
In the case of MAYN, the enrichment ratio is 16.6.
As to MAYM, the enrichment ratio stood at 9.25.
For the variant MAHI, the enrichment ratio came to 24.7.
For LMFI the value was at most 0.25.
On to VDKC, for which the enrichment ratio was at most 0.25.
For PFWD the value was 3.08.
For SWFV the value was at most 0.25.
For FCIG the value was at most 0.25; for ATMH, 12.3; for ATTH, 8.31.
Consider HKMH, for which the enrichment ratio was at most 0.25.
For AIMH the value was 4.85.
In the case of AKMH, the enrichment ratio came to 12.
Take ATCH: the enrichment ratio was at most 0.25.
For QGLS the value was 3.82; for LDNH, at most 0.25; for TEIV, at most 0.25.
On to NEIS, for which the enrichment ratio is at most 0.25.
With MEIV, the enrichment ratio is 6.05.
For QEIS the value was at most 0.25; for MEIS, 13.8; for TEIS, 11.4.
For FGMP the value was at most 0.25; for MYAF, at most 0.25.
NEMI: the enrichment ratio came out at 29.
As for NHMI, the enrichment ratio was at most 0.25.
The same measure for NHMV: at most 0.25; for THMI: 26.1.

Source of the values: a collection of fitness landscapes (doi:10.1126/science.1257360).
